Assay outcomes from PubChem.
Nrf2 ARE act: Nrf2 pathway activation; AREc32 ARE-luciferase reporter (MCF7-derived line), luminescence, 24 h; Potency, µM (titrated, usually from 46.1 µM), without a hit: at the top dose activation, usual class: activators; 410,000 compounds, 0.31% hits; also: % of control where 0% means no effect; nearly all actives have a fitted effect of over 65% in size
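Quantitative high-throughput format: AREc32 reporter cells, 1000 per well, received compound by pin transfer and were incubated 24 hr at 37 deg C, 5% CO2, before Steady-Glo luminescence detection.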
A549 viability: kills or reduces viability of A549 cells in Nrf2 counter-screen; Potency, µM (series often up to 46 µM), inactives show at the highest dose activity change, negative = cytotoxicity, usual class: inhibitors; A549 ARE-Fluc cells, CellTiter-Fluor viability, 18-24 h; 390,000 compounds, 0.16% hits; also: % is scaled to controls: 0 for no effect and ±100 for the full control effect
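Cytotoxicity counterscreen: CellTiter-Fluor fluorescence was measured in A549 ARE_Fluc cells after 18-24 h of compound exposure in a concentration series. The subsequent BugLite luminescent read reports ARE-luciferase activity.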
mIDH1 inhibitor: human IDH1 R132H inhibition; O75874; IDH1-R132H enzyme, NADPH consumption, diaphorase/resazurin fluorescence; Potency, µM (highest dose often 76.6 µM), for inactives: top-dose activity change, negative = inhibition, usual class: inhibitors; 390,000 compounds, 0.093% hits; also: % is scaled to controls: 0 for no effect and ±100 for the full control effect; nearly all actives have a fitted effect of over 65% in size
Target sequence (O75874 whole entry R132H, stated change not applied): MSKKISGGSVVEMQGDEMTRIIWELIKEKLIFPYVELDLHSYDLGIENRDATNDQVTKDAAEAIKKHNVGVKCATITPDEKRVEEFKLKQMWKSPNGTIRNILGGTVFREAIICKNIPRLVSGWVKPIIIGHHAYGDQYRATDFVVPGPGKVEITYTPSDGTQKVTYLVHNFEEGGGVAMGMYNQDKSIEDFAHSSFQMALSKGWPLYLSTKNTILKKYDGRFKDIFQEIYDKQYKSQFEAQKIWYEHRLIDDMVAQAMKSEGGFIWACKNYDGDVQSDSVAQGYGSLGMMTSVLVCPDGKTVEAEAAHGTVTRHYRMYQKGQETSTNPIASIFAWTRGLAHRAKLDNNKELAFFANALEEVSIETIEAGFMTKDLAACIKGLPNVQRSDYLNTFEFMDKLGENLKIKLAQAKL
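IDH1-R132H (0.5 ug/mL) preincubated 30 min with compound, then NADPH (0.016 mM) and alpha-KG (2 mM) added; 80 min at RT, pH 7.5. Remaining NADPH coupled via diaphorase/resazurin to fluorescence (540/590 nm); concentration-response curves normalized to no-enzyme control.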
ELG1 DNA repair: blocks ELG1-dependent DNA repair in HEK293T cells. HEK293T ELG1-luciferase reporter, luminescence, 16 h; DNA damage induced by 5-fluorouridine. Potency, µM (series often up to 46.1 µM), without a hit: at the top dose activity change, negative = inhibition, usual class: inhibitors. 330,000 compounds, 2.3% hits. AID 504467; also: % is scaled to controls: 0 for no effect and ±100 for the full control effect; nearly all actives have a fitted effect of over 55% in size
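5-Fluorouridine DNA damage + compound/DMSO, 2,000 cells/well, 16 h, 37 °C/5% CO2. ONE-Glo, 30 min RT, luminescence. Readout = decrease in reporter signal.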
Nrf2 block: blocks Nrf2 signaling | A549 ARE-Fluc reporter, luciferase luminescence, 18-24 h | AID 504444 | Potency, µM (series often up to 46 µM), for the others: top-dose activity change, negative = inhibition, hits mostly inhibitors | 360,000 compounds, 2.1% hits; also: % is scaled to controls: 0 for no effect and ±100 for the full control effect; nearly all actives have a fitted effect of over 60% in size
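Concentration-response testing used A549 ARE_Fluc cells at 5000 cells/well. Following an 18-24 h compound incubation, viability was read by fluorescence (Ex 405/Em 525) and luciferase output by luminescence.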
The depositor's hits bear a star; ? = inconclusive; · = no result shown; [ ] = dose if it differs, or a comment. In the library only some 3.8% were active in any assay of this set; here they are far more common. Calls follow the shape of the dose curve; as a rule, active = well fitted curve in the direction sought with a large enough effect; inconclusive = small, poorly fitted or top-dose-only effect, or another doubt; inactive = no such curve, though single readings can be large; an effect the other way counts as inactive or inconclusive. Potency is read from the fitted curve at half-maximal effect.

SMILES | Nrf2 ARE act | A549 viability | mIDH1 inhibitor | ELG1 DNA repair | Nrf2 block
COc1ccc(S(=O)(=O)N2CCC(C(=O)NCCC(=O)Nc3ccc(Cl)cc3)CC2)cc1 | -0.2% | 7.2% | -3.1% | 12.4% | -5.3%
O=C(NCc1ccco1)C(Cc1ccccc1)N1C(=O)c2ccccc2C1=O (stereo not drawn) | ? | -1.0% | 6.5% | 15.1% | ?
O=C(c1cccc(Cl)c1)N1CCN(c2ncnc3c2cnn3-c2ccccc2)CC1 | 0.5% | 1.2% | 6.5% | 11.6µM* | -7.5%
Cc1cccc(NC(=O)c2ccc(S(=O)(=O)N3CCC(C)CC3)cc2)n1 | 3.9% | -3.4% | 8.6% | ? | 14.6µM*
C=CCn1c(SCC(=O)NCC2CCCO2)nc2c([nH]c3ccccc32)c1=O (stereo not drawn) | 2.4% | 1.8% | -9.2% | 4.11µM* | ?
c1ccc(CSc2ncnc3c2oc2ccccc23)cc1 | -0.3% | -3.8% | 3.2% | · | ?
COc1ccc(CN2CCN(C(=O)c3ccc(S(=O)(=O)N4CCCCCC4)cc3)CC2)cc1F | 0.7% | -19.8% | 4.5% | 6.51µM* | 9.2µM*
CCCCN(c1ccccc1)c1ncnc(N)c1[N+](=O)[O-] | -0.1% | -5.2% | -1.0% | 2.59µM* | ·
O=C(Nc1cccc(Cl)c1)N1CCN2C(=O)c3ccccc3C12c1ccccc1 (stereo not drawn) | 3.0% | ? | -6.7% | ? | 20.6µM*
O=C(Nc1cnn(Cc2ccc(Cl)cc2Cl)c1)c1cc(-c2cccs2)on1 | 0.5% | -7.1% | -2.6% | -13.6% | ·
CCNC(=O)c1cccc(NC(=O)c2cc(C3CC3)nc3c2cnn3C(C)C)c1 | -0.2% | -10.6% | -6.0% | ? | 18.4µM*
O=C(NCCc1ccccc1)c1cc(Sc2ccc(F)cc2F)nc2ccccc12 | 4.2% | 4.3% | -4.2% | · | ·
O=C(OCCN1C(=O)c2cccc3c(N4CCOCC4)ccc(c23)C1=O)c1ccccc1Cl | -0.8% | 10.8% | -0.1% | 11.6µM* | ?
Fc1ccc2nncc(SCc3ccccc3Cl)c2c1 | 5.62µM* | 13.3% | 5.4% | · | 4.6%
COC(=O)c1cc2oc3ccccc3c2n1CC(=O)Nc1ccc(C)c(F)c1 | 7.2% | 3.4% | -22.3% | · | 6.5%
CCn1c(=O)n(CC)c2cc(N3CCCC3)c(NC(=O)c3ccc(OC)c(Br)c3)cc21 | 2.6% | -15.6% | ? | 11.6µM* | -16.0%
COc1ccc(NC(=O)Cc2ccc(Cl)c(Cl)c2)cn1 | 0.0% | 6.5% | 8.1% | 8.5% | -0.4%
CSCc1ccc(C(=O)NC(C)c2cnn(-c3ccccn3)c2C)o1 (stereo not drawn) | -0.7% | 2.4% | 7.0% | 13.8% | 13.3%
CCN(C(=O)COC(=O)CCOc1ccc(C(C)(C)C)cc1)c1c(N)n(Cc2ccccc2)c(=O)[nH]c1=O | -0.7% | -0.4% | -8.5% | · | -18.2%
COc1cccc(CN2CCN(C(=O)c3ccco3)CC2)c1OC | 0.3% | 0.1% | 4.2% | · | 18.9%
CCSc1nnc(-c2cccc(S(=O)(=O)N(CC)CC)c2)n1Cc1ccccc1 | -0.5% | 6.9% | 8.8% | 23.1µM* | 15.3%
CCN1/C(=C/c2ccc3cc(C)ccc3[n+]2CC)Sc2cc(C)c(C)cc21 | -0.5% | ? | -3.0% | ? | 1.3µM*
Cc1cc(C)c(S(=O)(=O)/N=C2/C=C(Sc3ncn[nH]3)C(=O)c3ccccc32)cc1C | -3.5% | ? | 16.3% | 20.6µM* | ?
COc1ccc(CCNC(=O)[C@H](C)N2C(=O)N3CCc4c([nH]c5ccccc45)[C@@]3(C)C2=O)cc1OC | 3.5% | -17.7% | -10.3% | ? | 16.4µM*
O=C(Nc1ccncc1)C1CCN(S(=O)(=O)c2cccc(C(F)(F)F)c2)CC1 | 0.3% | -4.0% | -13.1% | 1.1% | 16.4µM*
SMILES | Nrf2 ARE act | A549 viability | mIDH1 inhibitor | ELG1 DNA repair | Nrf2 block
Cc1cccc(N2CCN(C(=O)c3cc4cc(F)ccc4[nH]3)CC2)c1C | 7.08µM* | -4.4% | 4.0% | ? | 17.8%
OCCNc1ncnc2ccc(Br)cc12 | 0.2% | -3.5% | -0.9% | 9.2µM* | -26.9%
Cc1ccccc1-n1nnnc1SCC(=O)c1c(N)n(C2CC2)c(=O)[nH]c1=O | -0.9% | -6.7% | 0.6% | 20.6µM* | 15.2%
COc1ccc(-c2cc(C(=O)Oc3ccc(Cl)cc3)c3ccccc3n2)cc1 | 0.5% | 5.6% | 4.6% | · | 0.7%
CNCCN(C)c1nc(-c2cccs2)nc2ccccc12 | · | 0.0% | · | · | -11.7%
CC(C)C[C@H]1CNC(=O)C(=O)N1C[C@H](C)NC(=O)Cc1ccccc1 | 0.4% | 3.2% | -2.4% | -0.7% | 10.5%
CCOc1ccc(C(=O)Nc2ccc(-c3nc4cc(CC)ccc4o3)cc2)cc1 | 0.7% | -0.5% | -13.8% | · | ?
COc1ccc(Cc2nc3ccccc3n2Cc2ccccc2F)cc1 | 4.6% | -4.7% | 2.8% | · | 18.4µM*
COc1ccc(N2CCN(C(c3ccccc3)c3nnnn3C(C)C)CC2)cc1 (stereo not drawn) | · | -8.1% | · | · | -1.8%
O=S(=O)(NCc1cccnc1)c1cccn1-c1ncc(C(F)(F)F)cc1Cl | 0.4% | -11.5% | 7.8% | ? | 16.4µM*
O=C(Nc1ccc(C(=O)N2CCC(N3CCOCC3)CC2)cc1)c1ccc(Br)o1 | -0.1% | -1.2% | -8.9% | ? | 2.3%
COc1cccc(-c2nn(C)c3sc(C(=O)N4CCOCC4)cc23)c1 | 5.9% | 7.6% | -1.5% | 18.4µM* | -13.6%
Cc1nnc(NC(=O)CSc2nnc(CCc3nc4ccccc4[nH]3)n2C)s1 | 0.3% | 2.8% | 4.9% | 0.0% | 5.1%
CCN(CC)S(=O)(=O)c1ccc2[nH]cc(C(=O)NCCN3CCCCCC3)c(=O)c2c1 | -0.4% | -0.5% | 3.1% | 20.4% | 0.5%
COc1ccccc1/C=C/C(=O)c1cc(Br)ccc1OC(=O)c1ccco1 | 20.3% | ? | 2.2% | · | 25.9µM*
COc1ccc(-c2nc3ccccc3nc2-c2ccccc2)cc1OC | 4.5% | -1.7% | 3.8% | ? | -7.9%
Cc1cccc(N2CCN(C(=O)c3cn(C)c(=O)c4c3c3ccccc3n4C)CC2)c1C | 0.4% | -11.8% | 1.5% | 23.1µM* | ·
CC(C)C[C@H](NC(=O)c1nc[nH]c1C(=O)N[C@@H](CC(C)C)C(=O)OC(C)(C)C)C(=O)OC(C)(C)C | 11.9% | ? | 0.2% | ? | 25.9µM*
N#Cc1nc(NCCO)nc(Nc2ccccc2)n1 | · | -6.8% | · | · | 7.3%
O=C(Nc1nnc(-c2ccco2)s1)C1CCN(S(=O)(=O)c2ccc(Cl)cc2)CC1 | 0.1% | -1.0% | 2.6% | -17.3% | -15.3%
COc1ccc(NC(=O)Nc2nnc(N3CCCCCC3)s2)c(OC)c1 | 1.3% | -0.3% | 2.9% | · | ?
CCCSC1=C(C#N)C(c2cccnc2)C(C(=O)OCC)=C(c2ccccc2)N1 (stereo not drawn) | 9.3% | -17.2% | ? | -6.0% | -15.4%
OCCCNc1ncnc2c1[nH]c1ccccc12 | -0.1% | 0.8% | 4.1% | 0.0% | -11.3%
COc1cc(-c2nnc(-c3cccnc3)o2)cc(OC)c1OC | 0.1% | 2.1% | -4.0% | ? | -1.5%
CC(C)(C)c1ccc(C(=O)NCC2CCCN2S(=O)(=O)c2ccccc2)cc1 (stereo not drawn) | 12.9% | -6.5% | 0.0% | 0.0% | 20.6µM*
